Experimental data as given in PubChem BioAssay (NCI).
About 83,000 compounds went through this panel and 20% of them were active in at least one assay; those are over-represented in the sample as a whole.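 In brief: 96-well plates, 48 h treatment, single concentration, percent growth endpoint.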 The source made the active and inactive calls. Rule for the calls: active = growth percent below 10; inactive = the rest.

Experiments:
Assay in all cases: NCI-60 one-dose screen, 48 h (100 = growth as untreated, 0 = no growth, -100 = all killed)
NCI-H23 lung = test system: NCI-H23 lung
NCI-H226 lung = test system: NCI-H226 lung
NCI-H322M lung = test system: NCI-H322M lung
HOP-62 NSCLC = test system: HOP-62 NSCLC
NCI-H460 lung = test system: NCI-H460 lung
HOP-92 NSCLC = test system: HOP-92 NSCLC
NCI-H522 lung = test system: NCI-H522 lung
A549/ATCC NSCLC = test system: A549/ATCC NSCLC
786-0 renal = test system: 786-0 renal
COLO 205 colon = test system: COLO 205 colon
DU-145 prostate = test system: DU-145 prostate
K-562 leukemia = conditions: 10 µM unless noted
MALME-3M melanoma = test system: MALME-3M melanoma
MDA-MB-231 breast = test system: MDA-MB-231 breast
RXF 393 renal = test system: RXF 393 renal
SF-268 CNS = test system: SF-268 CNS
SF-295 CNS = test system: SF-295 CNS
SF-539 CNS = test system: SF-539 CNS
UACC-257 melanoma = test system: UACC-257 melanoma
M14 melanoma = test system: M14 melanoma

Measured: growth

COc1cc(CNC(=O)C[C@H](C)CCC=C(C)C)ccc1OCc1cn(-c2ccccc2Cl)nn1
inactive: NCI-H23 lung; 10 µM unless noted 64.5% | NCI-H226 lung; 10 µM unless noted 59.7% | NCI-H322M lung; 10 µM unless noted 91.3% | HOP-62 NSCLC; 10 µM unless noted 79.3% | NCI-H460 lung; 10 µM unless noted 78.4% | HOP-92 NSCLC; 10 µM unless noted 79.4% | NCI-H522 lung; 10 µM unless noted 51.4% | A549/ATCC NSCLC; 10 µM unless noted 64.1% | 786-0 renal; 10 µM unless noted 87.7% | COLO 205 colon; 10 µM unless noted 71.7% | DU-145 prostate; 10 µM unless noted 90.1% | K-562 leukemia 44.6% | MALME-3M melanoma; 10 µM unless noted 68.2% | MDA-MB-231 breast; 10 µM unless noted 72.6% | RXF 393 renal; 10 µM unless noted 72.6% | SF-268 CNS; 10 µM unless noted 82.4% | SF-295 CNS; 10 µM unless noted 56.4% | SF-539 CNS; 10 µM unless noted 75.2% | UACC-257 melanoma; 10 µM unless noted 60.3% | M14 melanoma; 10 µM unless noted 55.9%

CC/C(=C(/c1ccc(O)cc1)c1ccc(OCCN(C)C(=O)COCCOCCNC(=O)c2ccc3c(c2)CN([C@@H]2CCC(=O)NC2=O)C3=O)cc1)c1ccccc1
active: MDA-MB-231 breast; 10 µM 8.81%
inactive: NCI-H23 lung; 1 µM 99% | NCI-H23 lung; 10 µM 97% | NCI-H226 lung; 1 µM 89.4% | NCI-H226 lung; 10 µM 65.4% | NCI-H322M lung; 1 µM 101% | NCI-H322M lung; 10 µM 85.2% | HOP-62 NSCLC; 1 µM 93.4% | HOP-62 NSCLC; 10 µM 81% | NCI-H460 lung; 1 µM 111% | NCI-H460 lung; 10 µM 114% | HOP-92 NSCLC; 1 µM 26.9% | HOP-92 NSCLC; 10 µM 18.2% | NCI-H522 lung; 1 µM 91.7% | NCI-H522 lung; 10 µM 90% | A549/ATCC NSCLC; 1 µM 89.4% | A549/ATCC NSCLC; 10 µM 85.3% | 786-0 renal; 1 µM 94% | 786-0 renal; 10 µM 96.7% | COLO 205 colon; 1 µM 91.3% | COLO 205 colon; 10 µM 79.3% | DU-145 prostate; 1 µM 107% | DU-145 prostate; 10 µM 109% | MALME-3M melanoma; 1 µM 64.1% | MALME-3M melanoma; 10 µM 31.4% | MDA-MB-231 breast; 1 µM 25.5% | RXF 393 renal; 1 µM 98.3% | RXF 393 renal; 10 µM 99% | SF-268 CNS; 1 µM 88.3% | SF-268 CNS; 10 µM 83.7% | SF-295 CNS; 1 µM 102% | SF-295 CNS; 10 µM 94.8% | SF-539 CNS; 1 µM 92.1% | SF-539 CNS; 10 µM 91.1% | UACC-257 melanoma; 1 µM 96.2% | UACC-257 melanoma; 10 µM 95.5% | M14 melanoma; 1 µM 89.9% | M14 melanoma; 10 µM 92%

O=C(N/N=C/c1ccsc1)c1[nH]c2ccc(Br)cc2c1-c1ccccc1
active: NCI-H23 lung; 10 µM unless noted -78% | NCI-H226 lung; 10 µM unless noted -49.5% | NCI-H322M lung; 10 µM unless noted -7.27% | HOP-62 NSCLC; 10 µM unless noted -64.7% | NCI-H460 lung; 10 µM unless noted -72.5% | HOP-92 NSCLC; 10 µM unless noted -50.5% | NCI-H522 lung; 10 µM unless noted -70.9% | A549/ATCC NSCLC; 10 µM unless noted 3.43% | 786-0 renal; 10 µM unless noted -60.8% | COLO 205 colon; 10 µM unless noted -63.1% | DU-145 prostate; 10 µM unless noted -26.4% | K-562 leukemia 4.77% | MALME-3M melanoma; 10 µM unless noted -72.5% | MDA-MB-231 breast; 10 µM unless noted -69.9% | RXF 393 renal; 10 µM unless noted -47.5% | SF-268 CNS; 10 µM unless noted -56.1% | SF-295 CNS; 10 µM unless noted -87.5% | SF-539 CNS; 10 µM unless noted -95.5% | UACC-257 melanoma; 10 µM unless noted -51.9% | M14 melanoma; 10 µM unless noted -73.8%
